Gal4-VP16 FLuc – counter-screen for ROR gamma inhibitors: Gal4-VP16 reporter. Drosophila S2 Gal4-VP16 UAS-luciferase, luminescence, 20 h. Potency, µM (series often up to 53.6 µM), actives largely listed as inhibitors. hit rate 3.5% among 310,000;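 note: Gal4-VP16 expression switched on by copper sulfate through the metallothionein promoter; nearly all actives have a fitted effect of over 50% in size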
CtBP-E1A blk – inhibitors of CtBP/E1A interaction; hit rate 0.49% among 340,000; activity change, % (test concentration not listed); AlphaScreen GST-E1A/His-CtBP binding, 1536-well; active compounds read low; in the data active = activity change below about -65%; inconclusive = mostly about -30% to -63%
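Protein mix (5X: 125 nM each GST-E1A, His-CtBP) was incubated with pinned compound 2 h at 37 deg C in dark, in 50 mM Tris pH 8.0 buffer with 300 mM NaCl. Glutathione donor and nickel acceptor beads followed; AlphaScreen signal read after 1 h.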
Six1-Eya2 inh – blocks human Six1 binding to Eya2; Q15475+O00167; AlphaScreen GST-Six1/His-Eya2 binding, biochemical; active compounds read low; activity change, % (concentration not given with the values); hit rate 0.56% among 360,000; AID 651725; in the data active = activity change below about -65%; inconclusive = mostly about -30% to -63%
Target sequence (O00167 whole entry, looked up): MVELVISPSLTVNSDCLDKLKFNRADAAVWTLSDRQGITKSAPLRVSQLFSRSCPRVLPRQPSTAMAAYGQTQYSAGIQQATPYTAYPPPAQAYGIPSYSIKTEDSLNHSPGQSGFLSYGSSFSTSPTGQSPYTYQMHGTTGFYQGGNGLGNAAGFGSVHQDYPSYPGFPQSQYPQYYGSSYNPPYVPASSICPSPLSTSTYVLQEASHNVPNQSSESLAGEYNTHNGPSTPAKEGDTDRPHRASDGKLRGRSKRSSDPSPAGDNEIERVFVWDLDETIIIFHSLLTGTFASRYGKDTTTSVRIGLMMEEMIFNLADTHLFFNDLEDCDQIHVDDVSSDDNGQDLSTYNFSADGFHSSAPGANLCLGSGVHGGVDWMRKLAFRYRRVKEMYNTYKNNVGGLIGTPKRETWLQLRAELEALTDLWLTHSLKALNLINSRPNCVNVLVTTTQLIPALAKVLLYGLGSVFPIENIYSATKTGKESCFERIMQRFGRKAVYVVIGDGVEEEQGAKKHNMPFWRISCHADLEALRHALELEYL
Target sequence (Q15475 whole entry, looked up): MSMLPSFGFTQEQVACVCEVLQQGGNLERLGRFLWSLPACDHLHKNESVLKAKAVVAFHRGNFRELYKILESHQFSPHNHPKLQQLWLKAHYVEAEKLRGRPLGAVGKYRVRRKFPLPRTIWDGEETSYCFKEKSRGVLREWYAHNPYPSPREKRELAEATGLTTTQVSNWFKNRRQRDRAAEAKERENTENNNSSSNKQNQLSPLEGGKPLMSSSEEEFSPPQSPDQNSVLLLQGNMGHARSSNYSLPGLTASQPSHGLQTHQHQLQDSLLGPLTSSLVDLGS
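Compounds are tested against tagged Six1 and Eya2 proteins bridged by glutathione donor and nickel acceptor beads; after a one-hour incubation at 37 °C without light, AlphaScreen emission is recorded.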
RORgamma inh – ROR gamma (mouse) transcription inhibition. Drosophila S2 Gal4-RORgamma UAS-luciferase reporter, 20 h. Potency, µM (top dose mostly 53.6 µM), most hits filed as inhibitors. hit rate 5.4% among 310,000; note: nearly all actives have a fitted effect of over 60% in size
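A Gal4/UAS one-hybrid system in insect cells: metallothionein-promoter Gal4–ROR gamma fusion plus Photinus luciferase reporter. Copper sulfate 700 uM final, 20 hr ambient incubation, luminescent detection after 10 min with reagent.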
PKM2 activator – PKM2 (human) enzyme activation | P14618 | purified PKM2, Kinase-Glo ATP luminescence, activation; response scale: 0% is enzyme alone, no compound | Potency, µM (titrated, usually from 57.5 µM), most hits filed as activators | hit rate 0.34% among 260,000 | AID 1631; note: nearly all actives have a fitted effect of over 55% in size
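Kinase-Glo luminescence reports ATP generated from ADP (0.1 mM) and PEP (0.5 mM) by purified hPK-M2 after 1 h at room temperature, pH 7.2 imidazole buffer; intermediate enzyme activity allows detecting inhibitors and activators.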
Numbers stand for hits; 0 = inactive; ? = inconclusive; - = no result shown; [ ] = remark or other dose. In the library only some 5.6% were active in any assay of this set; here they are far more common. Unless noted, calls come from the whole dose curve; as a rule, active = well fitted curve in the direction sought with a large enough effect; inconclusive = small, poorly fitted or top-dose-only effect, or another doubt; inactive = no such curve, though single readings can be large; an effect the other way counts as inactive or inconclusive.

SMILES	Gal4-VP16 FLuc	CtBP-E1A blk	Six1-Eya2 inh	RORgamma inh	PKM2 activator
CCOC(=O)/C=C/C(=O)Nc1ccc(-c2nnc3n2CCCCC3)cc1	0	-66	0	0	-
CCCCCCN1Cc2ccccc2C1	0	0	0	0	0
CCCOc1ccc(C2C3=C(Nc4nc(N)[nH]c(=O)c42)c2ccccc2C3=O)cc1 (stereo unspecified)	0	-	?	0	0
Nc1nonc1-n1nnc(C(=O)N/N=C/C=C/c2ccccc2)c1CSC1=NCCS1	3.2µM	?	0	1.4µM	0
O=C1c2cccnc2C(=O)N1Cc1ccc(S(=O)(=O)N2CCOc3ccccc32)cc1	0	0	0	0	-
Cc1ccccc1NC(=O)/C=C/c1ccc([N+](=O)[O-])s1	3.16µM	0	0	4.47µM	0
Cc1cc(N2O[C@]34C=C[C@]25C[C@@H](O)CC[C@]5(C)C3CC[C@]2(C)[C@@H]([C@H](C)/C=C/[C@H](C)C(C)C)CC[C@H]24)no1 (stereo partly specified)	-	0	0	-	-
COc1ccc(N(C(=O)CCl)C(C(=O)NC2CCCCC2)c2cccnc2)cc1 (stereo unspecified)	0	0	0	?	0
Cc1cccc(NC(=S)NC(=O)CCc2ccccc2)c1C	?	0	0	2.51µM	0
Cc1c(Cl)cccc1NC(=S)NC(=O)CCN1C(=O)c2ccccc2C1=O	?	0	0	15.8µM	0
CN(Cc1cccs1)c1ncnc2sccc12	1.26µM	0	0	0	0
Cc1ccc([C@H]2C(C(=O)O)=CC[C@@H](c3ccc4c(c3)OCO4)N2S(=O)(=O)c2ccc(C)cc2)cc1	-	0	0	-	-
Cc1c(Cl)cccc1NC(=S)N1CCN(S(=O)(=O)c2cccs2)CC1	0	0	0	?	0
COc1ccc(/C=N\NC(=O)C2CCCC2)cc1Br	0	0	0	0	0
COc1cccc2oc(-c3ccccc3)cc(=O)c12	?	-	-	11µM	-
COc1ccc(NS(=O)(=O)c2cc(NC(=O)c3cccs3)ccc2N2CCCC2)cc1	0	0	?	0	0
CC1CCCCN1CCn1c(=S)[nH]c2ncccc2c1=O (stereo unspecified)	0	0	0	0	0
O=C(NC12CC3CC(CC(C3)C1)C2)c1cccnc1Cl	0	0	0	0	0
CC(C)c1ccccc1NC(=S)NC(C)c1ccccc1 (stereo unspecified)	?	0	0	?	0
O=C(COC(=O)c1ccc([N+](=O)[O-])cc1)Nc1ccccc1C(=O)NC1CC1	-	0	0	-	-
COc1ccc(S(=O)(=O)Nc2cccc(S(=O)(=O)N3CCCCCC3)c2)cc1	0	0	0	0	0
C=CCNCC(=O)Nc1sc2c(c1C(=O)Nc1ccc(OC)cc1OC)CCC2	1.3µM	0	0	0.45µM	0
CC(=O)c1ccc(NC(=S)NC(=O)/C=C/c2ccccc2)cc1	0	0	0	0	0
S=c1[nH]nc(Cc2ccccc2)n1-c1cccc2ccccc12	?	0	0	3.98µM	0
O=C(NCc1cccnc1)c1ccc(Br)o1	-	0	0	-	-
SMILES	Gal4-VP16 FLuc	CtBP-E1A blk	Six1-Eya2 inh	RORgamma inh	PKM2 activator
COc1cc(OC)cc(C(=O)N[C@H](C(=O)NCc2ccc(F)cc2)C(C)C)c1	0	0	0	0	-
COc1ccc(Cc2nnc(NC(=O)CSc3ccc(C)cc3)s2)cc1OC	?	0	0	11µM	0
Cc1cccc2c1cnn2C(=O)Nc1ccc(Br)cc1F	0	0	0	0	-
Cc1ccc(-c2oc3ccccc3c(=O)c2OCC(=O)O)cc1	0	0	0	0	0
CCn1c(SCC(=O)OCc2ccccc2)nnc1-c1ccco1	0	0	0	0	0
CC1=CC(C)(C)n2c(O)c(N=NC(N)=S)c3cc(C)cc1c32	1.8µM	0	0	0.79µM	0
Cc1cccc(-c2ncc(CN3CCCC(CO)(Cc4ccccc4C)C3)cn2)c1 (stereo unspecified)	0	0	0	?	0
CCOC(=O)c1nc(S(C)(=O)=O)ncc1N1CCOCC1	0	0	0	0	0
Cc1ccc(/C=C/C(=O)NC2=NCCS2)cc1	?	0	0	11.2µM	0
F[B-](F)(F)COc1ccccc1	-	0	0	-	-
CNc1cc(C)nc(-n2nc(C)cc2C)n1	2.5µM	0	0	0.63µM	0
CC(=O)Nc1ccc(NC(=O)c2cccc(-c3cc4ccccc4oc3=O)c2)cc1	0	0	0	?	0
O=C(NC(=S)NCc1cccnc1)c1cc(Br)ccc1Cl	?	0	0	22.4µM	0
C/C(=N\NC(=O)CSCc1ccc([N+](=O)[O-])cc1)c1ccccc1O	2µM	0	0	0.32µM	0
Cc1cc(OCC(=O)N2CCC(C(N)=O)CC2)c2c(C)cc(=O)oc2c1	0	0	0	0	0
COC(=O)C/C=C\[C@@H](C)[C@@H](CO)NS(=O)(=O)c1ccc(C)cc1	0[10 µM]	-	-	0[10 µM]	-
COc1ccc(N2CCC(CNC(=S)Nc3cccc(C)c3)C2)cc1 (stereo unspecified)	5µM	?	?	4µM	0
Cc1cccc(NC(=S)N(CCN(C)C)C(C)c2ccccn2)c1 (stereo unspecified)	0	?	?	11.2µM	0
CC(NS(=O)(=O)c1ccc(Br)s1)c1ccccc1 (stereo unspecified)	0	-	0	0	-
COc1ccc(C2CC3(CC(C)(C)NC(=S)N3)Oc3cc(O)cc(C)c32)cc1 (stereo unspecified)	?	0	0	?	0
CC(=O)c1cccc(NC(=S)NC(=O)C(C)C)c1	0	0	0	13µM	0
Cc1ccc(CNc2nc3ccccc3n2C)cc1	?	0	0	10µM	0
Cc1ccccc1NC(=O)OCc1cccnc1Oc1ccc(Cl)cc1	0	0	0	?	0
COc1cc2c(cc1OC)-c1cc(NC3CCCCCCC3)nc(=O)n1CC2	0	-85	-80	0	0
COc1cccc(NC(=S)N(CCCN2CCCC2)Cc2cccn2Cc2ccc(Cl)cc2)c1	?	0	0	?	0
SMILES	Gal4-VP16 FLuc	CtBP-E1A blk	Six1-Eya2 inh	RORgamma inh	PKM2 activator
CCC(=O)NC(=S)Nc1ccc(-c2nc3ccc(C)cc3s2)cc1	0.89µM	0	0	1.1µM	0
CCOc1cc(C=O)cc(Cl)c1OCC(N)=O	0	-	0	0	0
COCC1CCN(C(=O)CC2C(=O)NCCN2Cc2cccc(Oc3ccccc3)c2)CC1 (stereo unspecified)	0	0	0	?	0
Cn1ncc(Cl)c1C(=O)Nc1nc2ccc(Cl)cc2s1	?	0	0	11.2µM	0
COc1ccc(C(=O)C(CN2CCOCC2)c2ccccc2)cc1F (stereo unspecified)	11.2µM	0	0	11.2µM	0
CC(C)CC1=NN(C(=O)c2ccco2)C(O)(C(F)(F)F)C1 (stereo unspecified)	14µM	0	0	6.3µM	0
COc1ccc(Nc2c([N+](=O)[O-])ccc3c2=NC2(CCCCC2)N=3)cc1	0	-76	-78	0	0
